# Source: PMC7862700, “An all-to-all approach to the identification of sequence-specific readers for epigenetic DNA modifications on cytosine”
# Legend:
# Assay in all cases: DAPPL (digital affinity profiling via proximity ligation, sequencing); 10 mM Tris-HCl pH 7.5, 50 mM NaCl, 1 mM DTT, 4% glycerol, room temperature, 30 min; GST-TFs on glutathione beads, 16-mer random dsDNA library, 0.1% formaldehyde crosslink after washing; high values mean tight binding
# [1] = molecular target: T1, FEV (Homo sapiens, UniProt Q99581 1-238); settings: protein: recombinant; tags: N-terminal GST; dsDNA, one strand shown
# T1 sequence: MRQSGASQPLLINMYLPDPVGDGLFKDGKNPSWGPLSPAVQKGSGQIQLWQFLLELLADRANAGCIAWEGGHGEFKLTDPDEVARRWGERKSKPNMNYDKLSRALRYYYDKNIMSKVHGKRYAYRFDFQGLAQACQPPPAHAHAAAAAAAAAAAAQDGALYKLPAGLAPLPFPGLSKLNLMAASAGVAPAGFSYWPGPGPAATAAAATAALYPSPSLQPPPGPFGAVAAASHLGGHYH
# Method in brief: (§1)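 Binding signal is each hexamer's read frequency for a factor divided by its frequency in the tag-only sample. The factors were GST-fused human transcription factors from yeast, captured on glutathione beads, DNA-barcoded and pooled with that sample. Pools were incubated with 200 nmole of a random double-stranded 16-mer DNA library in Tris/NaCl/DTT/glycerol buffer at room temperature for 30 min, then washed, crosslinked with 0.1% formaldehyde, proximity-ligated with BsaI/T4 ligase (1 h, 37 °C), PCR-amplified and sequenced on an Illumina NextSeq500.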
# [2] = molecular target: ETV5 (Homo sapiens, UniProt P41161 1-510); settings: protein: recombinant; tags: N-terminal GST; dsDNA, one strand shown
# ETV5, sequence (P41161 whole entry): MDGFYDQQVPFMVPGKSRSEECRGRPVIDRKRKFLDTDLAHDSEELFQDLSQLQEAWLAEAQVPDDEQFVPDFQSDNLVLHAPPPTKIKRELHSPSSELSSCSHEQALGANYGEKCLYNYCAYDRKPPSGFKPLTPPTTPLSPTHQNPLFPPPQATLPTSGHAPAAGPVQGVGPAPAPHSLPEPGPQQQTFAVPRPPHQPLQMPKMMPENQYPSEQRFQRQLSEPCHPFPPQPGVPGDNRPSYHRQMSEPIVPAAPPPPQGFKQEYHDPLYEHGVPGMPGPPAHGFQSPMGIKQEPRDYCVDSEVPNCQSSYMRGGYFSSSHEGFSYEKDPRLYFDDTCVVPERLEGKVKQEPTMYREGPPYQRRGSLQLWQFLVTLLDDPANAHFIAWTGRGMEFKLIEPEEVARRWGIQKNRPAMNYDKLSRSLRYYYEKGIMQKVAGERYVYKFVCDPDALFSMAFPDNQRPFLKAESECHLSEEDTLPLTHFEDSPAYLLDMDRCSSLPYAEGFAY
# Method in brief: as §1
# [3] = molecular target: HSF1 (Homo sapiens, UniProt Q00613 1-529); settings: protein: recombinant; tags: N-terminal GST; chain copies: 3; dsDNA, one strand shown
# HSF1, sequence (Q00613 whole entry): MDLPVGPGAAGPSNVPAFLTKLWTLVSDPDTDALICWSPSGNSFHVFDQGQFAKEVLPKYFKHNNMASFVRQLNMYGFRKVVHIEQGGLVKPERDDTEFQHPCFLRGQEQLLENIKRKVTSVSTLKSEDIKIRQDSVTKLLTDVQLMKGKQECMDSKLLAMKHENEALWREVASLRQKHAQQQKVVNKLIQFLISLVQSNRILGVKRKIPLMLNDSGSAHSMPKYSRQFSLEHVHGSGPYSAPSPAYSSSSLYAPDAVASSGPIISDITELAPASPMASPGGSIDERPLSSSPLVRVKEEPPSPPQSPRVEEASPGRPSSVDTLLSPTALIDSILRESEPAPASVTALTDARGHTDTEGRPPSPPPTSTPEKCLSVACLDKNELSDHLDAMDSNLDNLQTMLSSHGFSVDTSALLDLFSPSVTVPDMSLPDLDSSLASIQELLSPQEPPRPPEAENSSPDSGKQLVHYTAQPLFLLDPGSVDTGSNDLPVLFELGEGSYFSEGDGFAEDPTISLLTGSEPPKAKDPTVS
# Method in brief: as §1
# [4] = molecular target: T2, SPIC (Homo sapiens, UniProt Q8N5J4 1-248); settings: protein: recombinant; tags: N-terminal GST; dsDNA, one strand shown
# T2 sequence: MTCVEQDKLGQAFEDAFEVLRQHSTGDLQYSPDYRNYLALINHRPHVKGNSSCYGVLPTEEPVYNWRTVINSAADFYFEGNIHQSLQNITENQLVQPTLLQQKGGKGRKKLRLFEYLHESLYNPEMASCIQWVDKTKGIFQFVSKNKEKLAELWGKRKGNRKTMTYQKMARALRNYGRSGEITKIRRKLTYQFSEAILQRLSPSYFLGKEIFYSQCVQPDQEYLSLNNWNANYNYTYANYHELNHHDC
# Method in brief: as §1
# [5] = molecular target: ELF4 (Homo sapiens, UniProt Q99607 1-663); settings: protein: recombinant; tags: N-terminal GST; dsDNA, one strand shown
# ELF4, sequence (Q99607 whole entry): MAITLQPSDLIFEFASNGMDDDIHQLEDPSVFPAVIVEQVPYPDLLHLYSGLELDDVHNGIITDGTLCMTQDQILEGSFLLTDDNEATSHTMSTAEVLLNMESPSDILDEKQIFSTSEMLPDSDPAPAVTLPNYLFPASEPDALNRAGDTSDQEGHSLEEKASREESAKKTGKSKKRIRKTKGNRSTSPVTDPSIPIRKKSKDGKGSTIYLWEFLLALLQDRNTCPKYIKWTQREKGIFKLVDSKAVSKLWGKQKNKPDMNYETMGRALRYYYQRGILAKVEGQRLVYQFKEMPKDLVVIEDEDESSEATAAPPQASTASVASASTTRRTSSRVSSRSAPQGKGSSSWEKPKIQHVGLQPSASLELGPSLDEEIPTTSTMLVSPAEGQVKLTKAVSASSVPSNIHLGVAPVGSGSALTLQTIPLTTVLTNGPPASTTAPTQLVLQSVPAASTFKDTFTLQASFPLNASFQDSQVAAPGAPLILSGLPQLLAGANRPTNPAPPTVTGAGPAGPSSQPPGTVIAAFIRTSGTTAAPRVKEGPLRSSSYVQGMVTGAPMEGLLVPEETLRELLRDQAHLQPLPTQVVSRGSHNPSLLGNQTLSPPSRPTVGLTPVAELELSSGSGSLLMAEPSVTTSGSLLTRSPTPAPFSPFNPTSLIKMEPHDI
# Method in brief: as §1
# [6] = molecular target: T3, ELK4 (Homo sapiens, UniProt P28324-2 1-405); settings: protein: recombinant; tags: N-terminal GST; dsDNA, one strand shown
# T3 sequence: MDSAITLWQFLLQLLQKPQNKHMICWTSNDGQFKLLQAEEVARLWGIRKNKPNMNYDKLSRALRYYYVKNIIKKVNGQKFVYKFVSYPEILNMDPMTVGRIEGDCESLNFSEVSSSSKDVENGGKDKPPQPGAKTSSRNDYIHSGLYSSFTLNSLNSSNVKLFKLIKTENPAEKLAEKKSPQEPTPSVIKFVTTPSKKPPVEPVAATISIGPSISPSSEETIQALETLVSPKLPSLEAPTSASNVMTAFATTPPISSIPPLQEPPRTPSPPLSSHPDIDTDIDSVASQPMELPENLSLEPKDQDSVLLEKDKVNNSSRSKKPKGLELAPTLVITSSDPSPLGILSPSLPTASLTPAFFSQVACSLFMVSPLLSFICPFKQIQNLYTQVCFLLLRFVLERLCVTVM
# Method in brief: as §1
# [7] = molecular target: T4, ETV2 (Homo sapiens, UniProt O00321 1-342); settings: protein: recombinant; tags: N-terminal GST; dsDNA, one strand shown
# T4 sequence: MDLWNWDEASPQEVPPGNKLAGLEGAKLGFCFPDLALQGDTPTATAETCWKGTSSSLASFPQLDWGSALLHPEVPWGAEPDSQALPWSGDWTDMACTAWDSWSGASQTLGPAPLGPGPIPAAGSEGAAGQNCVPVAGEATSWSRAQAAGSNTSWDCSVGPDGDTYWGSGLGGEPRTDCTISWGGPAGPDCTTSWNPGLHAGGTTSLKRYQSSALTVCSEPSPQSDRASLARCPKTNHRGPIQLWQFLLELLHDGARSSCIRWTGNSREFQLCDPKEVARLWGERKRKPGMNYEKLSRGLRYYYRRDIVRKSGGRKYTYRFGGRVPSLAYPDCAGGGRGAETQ
# Method in brief: as §1
# [8] = molecular target: T5, ELF3 (Homo sapiens, UniProt P78545 1-371); settings: protein: recombinant; tags: N-terminal GST; dsDNA, one strand shown
# T5 sequence: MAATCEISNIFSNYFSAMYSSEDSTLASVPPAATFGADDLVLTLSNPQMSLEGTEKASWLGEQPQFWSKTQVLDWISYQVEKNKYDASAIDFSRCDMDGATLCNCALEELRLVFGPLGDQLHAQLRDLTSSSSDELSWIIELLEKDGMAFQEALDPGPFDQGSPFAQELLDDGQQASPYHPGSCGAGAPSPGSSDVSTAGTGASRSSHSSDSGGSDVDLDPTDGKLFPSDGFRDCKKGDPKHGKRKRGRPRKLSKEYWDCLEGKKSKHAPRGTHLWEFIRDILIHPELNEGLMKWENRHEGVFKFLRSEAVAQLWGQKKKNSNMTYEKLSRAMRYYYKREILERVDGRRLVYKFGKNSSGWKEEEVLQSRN
# Method in brief: as §1
# [9] = molecular target: CRX (Homo sapiens, UniProt O43186 1-299); settings: protein: recombinant; tags: N-terminal GST; dsDNA, one strand shown
# CRX, sequence (O43186 whole entry): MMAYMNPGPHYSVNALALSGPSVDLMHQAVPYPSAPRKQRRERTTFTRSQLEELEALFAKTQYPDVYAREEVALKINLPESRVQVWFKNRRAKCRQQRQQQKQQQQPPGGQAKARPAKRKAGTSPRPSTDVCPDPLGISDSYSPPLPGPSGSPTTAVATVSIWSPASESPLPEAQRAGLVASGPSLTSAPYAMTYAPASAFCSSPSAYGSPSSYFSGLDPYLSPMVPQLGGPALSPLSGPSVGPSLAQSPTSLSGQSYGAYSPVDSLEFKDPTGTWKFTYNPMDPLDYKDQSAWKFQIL
# Method in brief: as §1
# [10] = molecular target: ETV1 (Homo sapiens, UniProt P50549 1-477); settings: protein: recombinant; tags: N-terminal GST; dsDNA, one strand shown
# ETV1, sequence (P50549 whole entry): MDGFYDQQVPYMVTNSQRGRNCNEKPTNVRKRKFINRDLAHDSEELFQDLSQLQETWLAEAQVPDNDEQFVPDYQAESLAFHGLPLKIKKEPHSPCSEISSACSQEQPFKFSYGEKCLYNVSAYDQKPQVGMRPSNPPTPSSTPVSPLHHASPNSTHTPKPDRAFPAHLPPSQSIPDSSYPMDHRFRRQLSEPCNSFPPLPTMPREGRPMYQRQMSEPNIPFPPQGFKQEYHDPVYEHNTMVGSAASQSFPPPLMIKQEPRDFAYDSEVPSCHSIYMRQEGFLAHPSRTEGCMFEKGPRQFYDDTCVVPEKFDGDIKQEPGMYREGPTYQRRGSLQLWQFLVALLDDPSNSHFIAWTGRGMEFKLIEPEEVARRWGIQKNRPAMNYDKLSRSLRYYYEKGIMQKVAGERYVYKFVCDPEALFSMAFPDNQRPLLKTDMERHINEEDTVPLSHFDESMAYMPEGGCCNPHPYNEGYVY
# Method in brief: as §1
# [11] = molecular target: T6, ERF (Homo sapiens, UniProt P50548 1-548); settings: protein: recombinant; tags: N-terminal GST; dsDNA, one strand shown
# T6 sequence: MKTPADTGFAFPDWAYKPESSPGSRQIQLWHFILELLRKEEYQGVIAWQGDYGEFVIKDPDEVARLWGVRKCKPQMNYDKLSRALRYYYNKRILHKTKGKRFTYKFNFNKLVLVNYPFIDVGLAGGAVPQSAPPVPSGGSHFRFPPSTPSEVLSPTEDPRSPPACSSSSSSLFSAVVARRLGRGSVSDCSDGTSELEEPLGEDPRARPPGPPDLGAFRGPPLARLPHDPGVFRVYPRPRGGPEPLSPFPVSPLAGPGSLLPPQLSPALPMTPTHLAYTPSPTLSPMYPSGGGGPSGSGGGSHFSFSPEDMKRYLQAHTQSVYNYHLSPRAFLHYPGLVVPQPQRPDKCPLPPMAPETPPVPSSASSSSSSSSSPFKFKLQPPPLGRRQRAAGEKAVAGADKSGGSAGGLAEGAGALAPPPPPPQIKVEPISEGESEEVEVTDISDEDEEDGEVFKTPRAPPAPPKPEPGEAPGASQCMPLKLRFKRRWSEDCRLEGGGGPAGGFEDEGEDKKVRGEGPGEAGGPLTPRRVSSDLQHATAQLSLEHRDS
# Method in brief: as §1
# [12] = molecular target: T7, ETV3L (Homo sapiens, UniProt Q6ZN32 1-361); settings: protein: recombinant; tags: N-terminal GST; dsDNA, one strand shown
# T7 sequence: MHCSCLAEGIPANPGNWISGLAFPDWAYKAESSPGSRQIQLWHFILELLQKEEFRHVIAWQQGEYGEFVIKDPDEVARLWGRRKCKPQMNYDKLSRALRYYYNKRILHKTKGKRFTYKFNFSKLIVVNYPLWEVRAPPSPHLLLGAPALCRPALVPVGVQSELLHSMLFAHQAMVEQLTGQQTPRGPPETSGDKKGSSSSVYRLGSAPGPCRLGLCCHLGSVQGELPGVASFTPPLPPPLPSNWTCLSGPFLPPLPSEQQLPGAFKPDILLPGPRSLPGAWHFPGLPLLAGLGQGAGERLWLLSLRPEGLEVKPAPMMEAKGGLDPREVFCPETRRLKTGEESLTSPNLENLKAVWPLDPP
# Method in brief: as §1
# [13] = molecular target: T8, ETS2 (Homo sapiens, UniProt P15036 1-469); settings: protein: recombinant; tags: N-terminal GST; dsDNA, one strand shown
# T8 sequence: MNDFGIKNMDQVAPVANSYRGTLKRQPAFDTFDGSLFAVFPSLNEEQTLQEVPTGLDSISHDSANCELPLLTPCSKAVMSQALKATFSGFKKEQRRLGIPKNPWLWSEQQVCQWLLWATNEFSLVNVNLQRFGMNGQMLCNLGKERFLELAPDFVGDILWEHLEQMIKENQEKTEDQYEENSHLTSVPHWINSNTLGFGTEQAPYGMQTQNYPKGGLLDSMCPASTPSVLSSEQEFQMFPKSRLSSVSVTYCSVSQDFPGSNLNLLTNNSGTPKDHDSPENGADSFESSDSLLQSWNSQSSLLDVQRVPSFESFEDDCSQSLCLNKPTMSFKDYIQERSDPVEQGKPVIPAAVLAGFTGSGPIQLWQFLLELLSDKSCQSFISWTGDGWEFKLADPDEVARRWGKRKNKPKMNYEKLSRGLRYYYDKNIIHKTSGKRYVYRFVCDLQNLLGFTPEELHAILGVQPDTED
# Method in brief: as §1
# [14] = molecular target: T9, SPDEF (Homo sapiens, UniProt O95238 1-335); settings: protein: recombinant; tags: N-terminal GST; dsDNA, one strand shown
# T9 sequence: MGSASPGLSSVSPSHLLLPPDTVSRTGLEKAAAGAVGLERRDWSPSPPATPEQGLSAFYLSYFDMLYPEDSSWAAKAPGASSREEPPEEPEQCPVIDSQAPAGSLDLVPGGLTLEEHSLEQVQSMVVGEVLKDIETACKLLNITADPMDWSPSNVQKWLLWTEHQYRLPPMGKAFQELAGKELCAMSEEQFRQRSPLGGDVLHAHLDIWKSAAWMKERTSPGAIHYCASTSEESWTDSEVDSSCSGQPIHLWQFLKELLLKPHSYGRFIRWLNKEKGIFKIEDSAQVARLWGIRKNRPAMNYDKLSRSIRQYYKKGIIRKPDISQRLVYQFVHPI
# Method in brief: as §1
# [15] = molecular target: T10, ETV7 (Homo sapiens, UniProt Q9Y603 1-341); settings: protein: recombinant; tags: N-terminal GST; dsDNA, one strand shown
# T10 sequence: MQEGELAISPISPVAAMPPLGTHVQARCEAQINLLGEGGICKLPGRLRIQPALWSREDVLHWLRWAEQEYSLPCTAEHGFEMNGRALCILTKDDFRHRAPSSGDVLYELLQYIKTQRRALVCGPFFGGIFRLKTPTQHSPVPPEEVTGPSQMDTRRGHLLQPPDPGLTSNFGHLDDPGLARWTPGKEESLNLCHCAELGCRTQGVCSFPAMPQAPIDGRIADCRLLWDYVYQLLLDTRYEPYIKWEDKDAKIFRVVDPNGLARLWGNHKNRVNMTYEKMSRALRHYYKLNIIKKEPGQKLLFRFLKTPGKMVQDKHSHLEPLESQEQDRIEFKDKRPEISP
# Method in brief: as §1
# [16] = molecular target: T11, ELF5 (Homo sapiens, UniProt Q9UKW6-2 1-255); settings: protein: recombinant; tags: N-terminal GST; dsDNA, one strand shown
# T11 sequence: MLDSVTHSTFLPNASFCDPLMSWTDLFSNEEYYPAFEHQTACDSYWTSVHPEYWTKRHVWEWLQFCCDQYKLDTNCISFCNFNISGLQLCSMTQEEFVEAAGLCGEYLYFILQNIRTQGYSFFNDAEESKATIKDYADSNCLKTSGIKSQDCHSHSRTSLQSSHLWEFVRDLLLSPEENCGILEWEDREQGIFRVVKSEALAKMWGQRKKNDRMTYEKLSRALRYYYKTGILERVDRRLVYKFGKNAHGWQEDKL
# Method in brief: as §1
# [17] = molecular target: T12, ETV3 (Homo sapiens, UniProt P41162-2 1-143); settings: protein: recombinant; tags: N-terminal GST; dsDNA, one strand shown
# T12 sequence: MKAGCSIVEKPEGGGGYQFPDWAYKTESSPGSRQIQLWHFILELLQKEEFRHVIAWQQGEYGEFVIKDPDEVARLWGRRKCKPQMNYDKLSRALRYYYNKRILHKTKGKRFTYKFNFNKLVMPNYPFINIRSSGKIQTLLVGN
# Method in brief: as §1
# [18] = molecular target: ETV6 (Homo sapiens, UniProt P41212 1-452); settings: protein: recombinant; tags: N-terminal GST; dsDNA, one strand shown
# ETV6, sequence (P41212 whole entry): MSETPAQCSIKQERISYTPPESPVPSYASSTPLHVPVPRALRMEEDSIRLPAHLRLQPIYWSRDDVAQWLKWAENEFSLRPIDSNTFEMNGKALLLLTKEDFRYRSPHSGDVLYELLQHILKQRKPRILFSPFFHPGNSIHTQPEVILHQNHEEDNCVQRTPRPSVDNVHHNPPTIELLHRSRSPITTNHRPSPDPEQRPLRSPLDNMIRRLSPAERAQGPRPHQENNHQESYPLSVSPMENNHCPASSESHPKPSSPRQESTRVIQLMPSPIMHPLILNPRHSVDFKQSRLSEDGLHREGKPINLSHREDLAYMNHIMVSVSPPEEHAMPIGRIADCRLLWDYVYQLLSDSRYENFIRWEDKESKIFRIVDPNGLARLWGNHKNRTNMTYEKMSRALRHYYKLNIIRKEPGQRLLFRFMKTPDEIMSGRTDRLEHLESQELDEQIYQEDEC
# Method in brief: as §1
sequence,measurement,setting,value
TCTCCG,binding signal,[1],"1.69 fold enrichment (6-mer frequency, TF over GST control)"
same,binding signal,[2],"1.61 fold enrichment (6-mer frequency, TF over GST control)"
same,binding signal,[3],"1.43 fold enrichment (6-mer frequency, TF over GST control)"
same,binding signal,[4],"1.55 fold enrichment (6-mer frequency, TF over GST control)"
same,binding signal,[5],"1.59 fold enrichment (6-mer frequency, TF over GST control)"
same,binding signal,[6],"1.68 fold enrichment (6-mer frequency, TF over GST control)"
same,binding signal,[7],"1.47 fold enrichment (6-mer frequency, TF over GST control)"
same,binding signal,[8],"1.2 fold enrichment (6-mer frequency, TF over GST control)"
same,binding signal,[9],"1.37 fold enrichment (6-mer frequency, TF over GST control)"
same,binding signal,[10],"1.48 fold enrichment (6-mer frequency, TF over GST control)"
same,binding signal,[11],"1.38 fold enrichment (6-mer frequency, TF over GST control)"
same,binding signal,[12],"1.43 fold enrichment (6-mer frequency, TF over GST control)"
same,binding signal,[13],"1.62 fold enrichment (6-mer frequency, TF over GST control)"
same,binding signal,[14],"1.65 fold enrichment (6-mer frequency, TF over GST control)"
same,binding signal,[15],"1.31 fold enrichment (6-mer frequency, TF over GST control)"
same,binding signal,[16],"1.56 fold enrichment (6-mer frequency, TF over GST control)"
same,binding signal,[17],"1.66 fold enrichment (6-mer frequency, TF over GST control)"
same,binding signal,[18],"1.48 fold enrichment (6-mer frequency, TF over GST control)"
